Measured values taken from PubChem BioAssay AID489036 (National Center for Advancing Translational Sciences (NCATS), 2010).
Inconclusive results are not listed. Values without a mark were called inactive. The source made the active and inactive calls. Calls come from the whole dose curve; as a rule, active = well fitted inhibition curve with a large enough effect; inconclusive = small, poorly fitted or top-dose-only effect, or effect the other way; inactive = flat fitted curve, though single readings scatter.

Assay: VP16 selectivity assay for inhibitors of ROR gamma transcriptional activity
Conditions: Drosophila Schneider Gal4-VP16 UAS-luciferase reporter, 20 h; series mostly up to 92.2 µM; activity change, negative = inhibition: at the top concentration
Source text: NIH Molecular Libraries Probe Production Network [MLPCN] NIH Chemical Genomics Center [NCGC] MLPCN Grant: R03 DA026211-01 Assay Provider: Dan Littman, New York University Assay Overview: The retinoic acid-related orphan receptor (ROR) gamma is a transcription factor that has a central role in the differentiation of Th17 cells, a subset of T helper cells that secrete the inflammatory cytokines IL-17, IL-17F, and IL-22. Th17 cells have been implicated in graft versus host disease, autoimmune disease and asthma. ROR gamma is induced in naive T helper cells in the presence of TGF-beta combined with IL-6, IL-21, or IL-23, and thereafter directs the expression of the Th17 lineage cytokines. To identify nonspecific inhibitors, a Drosophila Schneider cell line was stably transfected with two vectors: a gene expressing a fusion of the Gal4 DNA binding domain and VP16 transactivation domain under the control of the metallothionine promoter and a Photinus luciferase reporter regulated by the Gal4 binding site enhancer, UAS. […] Small molecule inhibitors that inhibit components common to the RORgt and VP16 assays, such as the Gal4 DNA binding domain or the UAS luciferase reporter, will be active in both assays and thus scored as nonspecific.
Assay Protocol Summary: For screening, 600 cells in 4 uL/well were dispensed into white solid 1536-well plates (Grenier) using a solenoid-based dispenser. Following transfer of 23 nL compound or DMSO vehicle by a pin tool, the plates were incubated 1 hr at ambient temperature, and 1 uL/well copper sulfate (700 uM final concentration) was added. The plates were centrifuged 15 s at 1000 RPM and incubated 20 hr at ambient temperature. After addition of 1.5 uL Photinus luciferase detection reagent, the plates were incubated 10 min at ambient temperature and then read by an ViewLux (Perkin Elmer) to detect luminescence.

SMILES	activity change, negative = inhibition	Potency
COc1cc(O)c(C(CC(=O)N2CCCC(C)C2)c2ccccc2)c(OC)c1 (stereo not given)	1.81%	–
CC1CCCN(C(=O)CC(c2ccc3c(c2)OCO3)c2ccc(O)cc2O)C1 (stereo not given)	-16.7%	–
COc1cc(OC)c(C(CC(=O)N2CCCC(C)C2)c2ccc3c(c2)OCO3)c(OC)c1 (stereo not given)	–	51.2 µM (active)
COc1cc(O)c(C(CC(=O)N2CCC(C)CC2)c2ccc3c(c2)OCO3)c(OC)c1 (stereo not given)	–	inactive
CCOC(=O)C1CCN(CC(=O)Nc2cc(C)nn2-c2nc3ccccc3s2)CC1	–	22.9 µM (active)
COc1ccc2nc(NNC(=O)COc3ccccc3)sc2c1	–	6.45 µM (active)
COc1cc(O)c(C(CC(=O)N2CCCC2)c2ccc3c(c2)OCO3)c(OC)c1 (stereo not given)	-4.65%	–
COc1ccc(-c2c[n+]3c(n2-c2ccc(C)cc2)CCCCC3)cc1	–	5.12 µM (active)
CC(C)(C)OC(=O)N1CCC[C@H]1C(=O)N1CCC(C(=O)N[C@H](Cc2ccccc2)C(=O)NCc2ccc(F)cc2)CC1	-14.9%	–
CCOc1ccc(-c2cc(CCCC(=O)NCc3cccnc3)no2)cc1	–	2.88 µM (active)
COc1cc(O)c([C@H](CC(=O)N2CC(C)CC(C)C2)c2ccc3c(c2)OCO3)c(OC)c1 (stereo not given in full)	-28.7%	–
CCNC(=O)CCc1nc(-c2ccc(C(C)(C)C)cc2)no1	–	5.75 µM (active)
COc1cc(OC)c(C(CC(=O)N2CC(C)CC(C)C2)c2ccc3c(c2)OCO3)c(OC)c1 (stereo not given)	–	22.9 µM (active)
COc1cc(O)c(C(CC(=O)N2CCC[C@H](C)C2)c2ccc3c(c2)OCO3)c(OC)c1 (stereo not given in full)	–	inactive
O=C(/C=C/c1ccc(S(=O)(=O)N2CCOCC2)cc1)NC(=S)Nc1ccc(N2CCOCC2)cc1	–	20.4 µM (active)
COc1cc(O)c(C(CC(=O)N2CCC(c3ccccc3)CC2)c2ccc(OC)c(OC)c2)c(OC)c1 (stereo not given)	-1.5%	–
COc1cc(O)c(C(CC(=O)N2CCCCC2)c2ccc(C)cc2)c(OC)c1 (stereo not given)	-1.68%	–
COc1ccc(C(CC(=O)N2CCCC(C)C2)c2ccc3c(c2)OCO3)c(O)c1 (stereo not given)	-16.5%	–
O=C(CCCOc1ccccc1)Nc1nc2ccccc2[nH]1	–	14.4 µM (active)
COc1cc(O)c(C(CC(=O)N2CCc3ccccc32)c2ccc3c(c2)OCO3)c(OC)c1 (stereo not given)	-14.2%	–

SMILES	activity change, negative = inhibition	Potency
COc1cc(O)c(C(CC(=O)N2CCCC(CO)C2)c2ccc3c(c2)OCO3)c(OC)c1 (stereo not given)	-18.2%	–
COc1cc(O)c(C(CC(=O)Nc2ccc(C)cc2)c2ccc3c(c2)OCO3)c(OC)c1 (stereo not given)	–	40.7 µM (active)
Cc1ccc(C)c(/C=N/n2cc(-c3ccccc3)[nH]c2=S)c1	–	20.4 µM (active)
COc1cc(O)c(C(CC(=O)N2CC(C)NC(C)C2)c2ccc3c(c2)OCO3)c(OC)c1 (stereo not given)	1.93%	–
COC(=O)Cn1c(CN2CCc3ccccc3C2)nc2c1c(=O)n(C)c(=O)n2C	–	9.11 µM (active)
COC(=O)c1ccc(OCC(=O)c2ccc(O)cc2O)cc1	–	2.04 µM (active)
COc1cc(O)c(C(CC(=O)N2CCC(Cc3ccccc3)CC2)c2ccc(OC)c(OC)c2)c(OC)c1 (stereo not given)	-5.36%	–
COc1cc(O)c(C(CC(=O)N2CCCC(C)C2)c2ccc(C)cc2)c(OC)c1 (stereo not given)	–	45.7 µM (active)
CCCCNC(=O)CC(c1ccc2c(c1)OCO2)c1c(O)cc(OC)cc1OC (stereo not given)	-10.5%	–
COc1ccc(CNC(=O)[C@H](Cc2ccccc2)NC(=O)C2CCN(C(=O)[C@@H]3CCCN3C(=O)OC(C)(C)C)CC2)cc1	-1.94%	–
COc1cc(C)nc(-n2nc(C)cc2OC)n1	–	14.4 µM (active)
COc1cc(O)c(C(CC(=O)N2CCCC(C(=O)N3CCCCC3)C2)c2ccc3c(c2)OCO3)c(OC)c1 (stereo not given)	6.67%	–
COc1cc(O)c(C(CC(=O)N2CCOCC2)c2ccc3c(c2)OCO3)c(OC)c1 (stereo not given)	21.6%	–
COc1cc(O)c(C(CC(=O)N2CCCC(C)C2)c2ccc(-c3ccccc3)cc2)c(OC)c1 (stereo not given)	-13.7%	–
C=C1Nc2c(-c3ccc(F)cc3)cnn2C(N)=C1c1ccccc1	–	0.288 µM (active)
CC1CCCN(C(=O)CC(c2ccc3c(c2)OCO3)c2ccc3ccccc3c2O)C1 (stereo not given)	-13%	–
O=C(CCCN1C(=O)/C(=C/c2ccccc2Cl)SC1=S)Nc1cccnc1	–	28.8 µM (active)
COc1cc(O)c(C(CC(=O)N2CCCC(C)C2)c2ccc3c(c2)OCO3)c(OC)c1 (stereo not given)	10.9%	–
C#CCOc1cc(OC)cc(OC)c1C(CC(=O)N1CCCC(C)C1)c1ccc2c(c1)OCO2 (stereo not given)	–	45.7 µM (active)
CC(C)(C)c1ccc(-c2noc(CCC(=O)Nc3cccnc3)n2)cc1	–	2.04 µM (active)
